Measurements: PubChem BioAssay AID977630 (Broad Institute, 2014)
In all, about 1,600 compounds went through this assay and fewer than 10 were called active. Not shown: some 48% with an inconclusive outcome.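 The calls were made as follows: active = Normal-ribosome green reporter loss at least double humanized-ribosome red reporter loss, with overall culture growth inhibition under a set limit; inconclusive = no clear call, values can overlap the other calls; inactive = the rest.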 Not all results are given here. Potency and affinity values are given separately.

Experiment: E. coli growth inhibition, wild-type GFP versus H38 humanized RFP strain – H38 mutant RFP vs wild-type GFP, cherry-pick, dose response (AID 977630)
Conditions: mixed culture, 24 h; series mostly up to 50 µM; activity change, negative = inhibition: at the top concentration

Activity change, negative = inhibition, inactive:
COc1ccccc1-c1noc2ncnc(Nc3cccc(C)c3C)c12 -12.6, Cc1ccc([N+](=O)[O-])c(OCCn2cnc3ccccc32)c1 -3.1, Cc1cc2nc(SCC(=O)O)nc(C)c2cc1C -1.89, COc1ccc(CN2C(=O)CC(Cc3cc(C)cc(C)c3)C2=O)cc1OC (stereo not given) -9.75, O=C(CN(c1ccc(F)cc1)S(=O)(=O)c1ccccc1)Nc1ccccc1C(=O)O -16.1, COc1ccc(OC)c(-c2nn(-c3ccccc3)cc2C(=O)N2CCc3ccccc3C2)c1 -1.81, CN(C)c1ccc(-c2nnn(CC(=O)Nc3ccccc3N3CCOCC3)n2)cc1 -7.73, CC(CCc1ccccc1)NC(=O)CCC1CCCC1 (stereo not given) -14.9, COc1ccc(-c2nc(C3CCCCC3)no2)cc1OC -8.9, CCC1(C(=O)OC)CCc2c(cc(OC)c3ccccc23)C1=O (stereo not given) -1.7, CN(Cc1c(F)cccc1Cl)C(=O)c1ccc(NS(=O)(=O)c2ccc3[nH]c(=O)[nH]c3c2)cc1 1.93, Nc1ccc(C(=O)Nc2ccc3nc(-c4ccncc4)[nH]c3c2)cc1 -4.86, Cc1ccccc1Nc1c(-c2cccnc2)nc2ccc(Br)cn12 3.56, CN(C)S(=O)(=O)c1cccc(C(=O)Nc2ccc(C(=O)Nc3cccc(S(N)(=O)=O)c3)cc2)c1 -13.6, CCN(CC)c1nc(Oc2ccc(C(=O)OC)cc2)nc(N2CCOCC2)n1 -10.1, Cc1nc2ncnn2c(N2CCC(C(=O)NC3CCCC3)CC2)c1Cc1ccccc1 -8.17, CCN(CC(=O)Nc1cccc(S(=O)(=O)N2CCCC2)c1)CC(=O)Nc1ccccc1OC -16.9, COCc1nnc(NC(=O)c2ccc(S(=O)(=O)N3CCCC3)cc2)o1 -9.48, Cc1cccc(N2Cc3ccc(Br)cc3C2)c1 0.636, CCN(CC)S(=O)(=O)c1ccc(N2CCCC2)c(NC(=O)c2ccccc2OC)c1 -11, O=C(Nc1ccc(Nc2ccccc2)cc1)c1ccc(F)cc1 -19.7, Fc1ccc(Br)cc1SCCc1ccncc1 -5.72, CCOC(=O)c1ccc(NC(=O)c2ccc(OC(C)C)c(OC)c2)cc1 -13.1, COc1cccc(NC2=Nc3cccc4cccc2c34)c1 0.034, CS(=O)(=O)N(CC(=O)N1CCc2ccccc2C1)c1cccc(Br)c1 -7.69, CC1Cc2cc(S(=O)(=O)N3CCN(c4cccc(Cl)c4)CC3)ccc2N1C(=O)C1CC1 (stereo not given) -7.78, Cn1c(=O)c2c(ncn2CC(O)CNc2ccc(F)cc2)n(C)c1=O (stereo not given) -2.9, O=C(NCCCN1CCOCC1)c1sc2cc([N+](=O)[O-])ccc2c1Cl -0.6, CN1OC[C@@H]2CN(C(=O)c3ccco3)[C@H](c3ccc(-c4ccc(C#N)cc4)cc3)C[C@@H]21 -0.137, COCC#Cc1ccc2c(c1)O[C@@H](CN(C)S(=O)(=O)c1cccc(F)c1)[C@@H](C)CN([C@H](C)CO)S2(=O)=O -17.1, O=C(CSCc1cnn(-c2ccccc2)c1-n1cccc1)NCc1cccnc1 4.83, CCOC(=O)C1NN=C(C(=O)c2ccccc2)C1c1ccc(OC)cc1 (stereo not given) -0.226, CN1CCN(C(=O)c2cc3nc(-c4ccco4)cc(C(F)(F)F)n3n2)CC1 4.79, Cc1cccc(CN2C(=O)c3ccccc3Sc3ccc(C(=O)NCCN4CCOCC4)cc32)c1 -9.56, S=c1nc(-c2cccc(Br)c2)[nH][nH]1 -17, O=C(Cc1ccc(Br)cc1)Nc1cccc(-c2cn3c(n2)SCC3)c1 -13.7, Cc1cc(SCC(=O)c2cccs2)n2nc(C)c(-c3ccc(Cl)cc3)c2n1 -3.99, CC(C)[C@@H]1CC[C@@H](C)C[C@H]1O 44.4, COc1ccc(-c2cc(C(=O)O)nc3ccc4ccccc4c23)cc1OC -15.7, COc1ccc(C(=O)COc2ccc(F)cc2)c(O)c1 3.67, O=C(O)CC1(CC(=O)Nc2ccc3sccc3c2)CCCCC1 -2.25, CCOC(=O)C(CC)Sc1cc(C)nc2ccc(OC)cc12 (stereo not given) -17.8, O=C(NC1CCCCC1)C(c1cccc2ccccc12)n1c(=O)c(-c2ccco2)nc2ccccc21 (stereo not given) -2.93, COc1cc(CC(=O)Nc2nc(C)cs2)cc(OC)c1OC -5.62, Cc1cc(NC(=O)c2sc(Nc3ccc(F)c(Cl)c3)nc2N)no1 9.52, COc1cc(OC)cc(-c2nc3ccccc3c(=O)n2OC(=O)c2ccc(C)c(C)c2)c1 10.3, Cn1ccc2cc(-c3ccc4ncnc(NCc5cccs5)c4c3)ccc21 -14.3, Fc1ccccc1C1CCN(Cc2nc(CC3CC3)no2)C1 (stereo not given) 0.528, O=C(COc1ccc(Br)cc1)Nc1ccc(C(=O)Nc2ccccc2C(=O)O)cc1 -23.1, C#CCOc1nc(Nc2cccc([N+](=O)[O-])c2)nc(OCC#C)n1 -4.34, OC(COc1ccc(Cl)cc1)CN1CCN(c2ccccn2)CC1 (stereo not given) -7.68, Cc1nn(-c2ccc(N3CCCCC3)nn2)c(C)c1CCC(=O)Nc1ccc(F)cc1 15.2, COc1cc2c(cc1OC)C1(C)N(CC2)C(C(C)=O)=NN1c1ccc(Cl)cc1 (stereo not given) -11.9, O=C(Nc1ccc(C(F)(F)F)cc1)C1CCN(c2cnccn2)CC1 -7.16, Cc1nn(CC(=O)OCCOc2ccc(Br)cc2)c(C)c1[N+](=O)[O-] -13.8, NS(=O)(=O)c1cccc(NC(=O)COc2ncnc3c2cnn3-c2ccccc2)c1 11.2, c1ccc2c(c1)Nc1cc3ccccc3cc1S2 14.4, CC(C)OC(=O)c1sc2nc(-c3ccccc3)ccc2c1N 6.79, COc1ccc(C2CC(c3ccc(Br)cc3)=NN2C(=O)CN2CCCC2)cc1 (stereo not given) -0.841, COc1ccc(CNC(=O)c2nc(S(=O)(=O)Cc3ccccc3)ncc2Cl)cc1 3.47, CCc1nc2ccccc2c(C(=O)OCC(=O)NC(=O)c2cccn2C)c1C 0.218, O=C(Nc1ccccc1N1CCOCC1)C1CCCCN1S(=O)(=O)c1ccccc1 (stereo not given) -15.6, CCOc1ccc(NC(=O)CCc2nnc3ccc(N4CCC(C)CC4)nn23)cc1 5.84, Cc1cc(C)cc(NS(=O)(=O)c2c(C(=O)N3CCCCCC3)c(C)n(C)c2C)c1 -5.32, COc1ccc(CN(C)C(=O)c2cc(-c3ccc(OC)c(OC)c3)nc3ccccc23)c(OC)c1 -3.82, CC1(C(=O)NS(=O)(=O)c2cccc(F)c2)CCN1C(=O)C1(c2ccc(Cl)cc2)CCC1 (stereo not given) -2.51, CC(C)(C)NC(=O)C(c1ccncc1)N(Cc1ccc(F)cc1)C(=O)c1ccc(-c2ccccc2)[nH]1 (stereo not given) 7.88, Cc1ccc(C(=O)C2Oc3ccccc3C3CC(c4ccc(C)cc4)=NN23)cc1 (stereo not given) 9.36, Cc1nc(N2CCC(C)CC2)c(C#N)c(C)c1[N+](=O)[O-] -13.2, Cc1cc(NC(=O)CCN2C(=O)C3C4C=CC(C4)C3C2=O)ccc1Br (stereo not given) -16.8, CCOc1ccc2[nH]c3c(NCCN(C)C)ncnc3c2c1 -14.5, Cc1ccc(S(=O)(=O)N(C(=O)c2ccncc2)c2ccc(OC(=O)c3ccncc3)cc2)c(C)c1 -4.92, COc1ccc(C(NC(=O)C2CCN(CCOc3ccc(Cl)cc3Cl)CC2)c2ccccc2C)cn1 (stereo not given) -11.5, COc1cccc(-c2ccc(NC(=O)C3CCCN(Cc4cnn(C(C)C)c4)C3)cc2)c1 (stereo not given) -10.3, Cc1cccc(NC(=O)c2c(C)nn(-c3ccccc3)c2Cl)c1 -12.1, CC(C)Oc1cccc(C(=O)C2CCCN(C(=O)c3cc(C(F)(F)F)[nH]n3)C2)c1 (stereo not given) -16.1, Cc1ccccc1-c1nc(CS(=O)(=O)CC(=O)N2CCCCC2)c(C)o1 -7.64, COc1cccc(NC(=O)C(c2ccccc2)N2CCN(c3ccccn3)CC2)c1 (stereo not given) 0.522, COC(=O)c1ccc2nc(-c3ccc(F)cc3)c(Cc3cccc(F)c3)n2c1 8.32, COc1ccc(-c2nn(-c3ccccc3C)cc2CNCc2cccnc2)cc1F 0.878, CC1CCc2c(sc3ncn4c(SCC(=O)NCc5ccco5)nnc4c23)C1 (stereo not given) 0.062, CC1CN(CC(=O)Nc2nc3ccccc3s2)CC(C)O1 (stereo not given) 9.37, O=S(=O)(Nc1ccccc1N1CCCCC1)c1cccs1 -10.8, Cc1ccn2cc(-c3cccc(NC(=O)c4cccs4)c3)nc2c1 -0.986, O=S(=O)(Cc1ccc(Cl)cc1)N1CCN(Cc2ccc3c(c2)OCO3)CC1 33, Cc1cccc(NS(=O)(=O)c2cc3c(cc2C)NC(=O)CO3)c1 2.86, O=C(CSCc1c(Cl)cccc1Cl)NCc1ccccn1 -3.03, Cc1cccc(N2CCN(Cc3nc(-c4ccc(F)cc4F)oc3C)CC2)n1 -12.6, CCNc1nc(N)c(C(=O)C23CC4CC(CC(C4)C2)C3)s1 -3.15, CNC(=O)c1sc(-c2ccccn2)nc1C 43.1, Cc1cc(C)c(OCCN(C)Cc2ccccc2)c(Br)c1 -6.16, O=C(Nc1cc(S(=O)(=O)N2CCCCC2)ccc1N1CCCCC1)C1CC1 -2.36, CCCCNC(=O)c1c(N)[nH]c(C(=O)c2ccccc2)c1-c1ccccn1 -9.15, Cc1nn(S(=O)(=O)c2ccc(Cl)cc2)c(C)c1Sc1ccc([N+](=O)[O-])cc1 2.54, Cc1cccc(NC(=O)c2sc3nc(-c4ccccc4)cn3c2C)n1 -13.7, COC(=O)c1ccc(CSc2nc3ccccc3s2)o1 1.79, COc1ccccc1-c1noc2ncnc(Nc3ccccc3C)c12 -1.41, O=C(c1cccs1)c1c[nH]cc1-c1ccccc1 -0.904, Cc1ccc(CSCC(=O)Nc2ccccc2F)cc1 -11.7, COc1ccc(NC(=O)c2ccc(COc3ccccc3Br)o2)c(OC)c1 -8.05, CCc1nnc(NC(=O)CSc2ncc(-c3ccccc3)[nH]2)s1 7.1, COc1cccc(NC(=O)C2CCC(CNS(=O)(=O)c3cccc4cccnc34)CC2)c1 (stereo not given) -8.77, CCOC(=O)c1sc(Nc2cccc(Cl)c2)nc1C 5.47, Cn1c(=O)n(C)c2cc([N+](=O)[O-])c(N3CCN(C(=O)c4cccc(F)c4)CC3)cc21 -2.34, Brc1ccc(-c2nc3c4ccccc4ccn3c2Cc2ccccc2)cc1 5.21
